The record followed here is the supplement of paper PMC8047044.

Where “and” joins values, the source holds several entries; their conditions need not be identical. Equal values may be shown once. Where a name gives a salt, the structure may show the parent alone.

For the assay, the system named is Neuro-2a. The assay is described as follows: neurite formation score, plate-normalized to DMSO control mean 5.04 (score (0-8 scale)); higher = more or longer neurites. The following applies: 1 µM. How it is done: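 Neuro-2a mouse neuroblastoma cells in PLL-coated 96-well plates were pre-treated for 1 h in DMEM(+) with each kinase inhibitor at 1 µM, then switched to serum-free DMEM(-) with inhibitor to induce neurite outgrowth and fixed about 2-3 h later. Three blinded observers scored neurite formation from 0 (no neurites) to 8 (long neurites on almost all cells).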
`COc1cc(OC)c(/C=C/S(=O)(=O)Cc2ccc(OC)c(NCC(=O)O)c2)c(OC)c1`: the neurite formation score came to 0.908.
Then `COc1ccc(-c2nc(N3CCOCC3)c3sc(CN(C)c4ncc(C(=O)NO)cn4)cc3n2)cn1`, with 4.36; and `CC(C)n1nc(-c2cc3cc(O)ccc3[nH]2)c2c(N)ncnc21`, with 3.47; and `Cc1cc(C)c(/C=C2\C(=O)Nc3ccccc32)[nH]1` [Semaxanib (SU5416)], with 4.54.
Then `Oc1ccc2ccccc2c1SSc1c(O)ccc2ccccc12`, with 3.88; and `CC(=O)Nc1nc(C)c(-c2ccc(Cl)c(S(=O)(=O)NCCO)c2)s1`, with 4.57.
As for `C#Cc1cccc(Nc2ncnc3cc(OCCOC)c(OCCOC)cc23)c1` [Erlotinib Hydrochloride], the figure is 4.57; as for `O=C(c1ccc(F)c(F)c1Nc1ccc(I)cc1F)N1CC(O)([C@@H]2CCCCN2)C1` [Cobimetinib], 3.24.
Molecule `O=C1NC(=O)[C@@H](c2cn3c4c(cccc24)CCC3)[C@@H]1c1c[nH]c2ccccc12` [Tivantinib (ARQ 197)] displayed a neurite formation score of 0.236.
As for `Cc1cc(N2CCOCC2)cc2[nH]c(-c3c(NC[C@@H](O)c4cccc(Cl)c4)cc[nH]c3=O)nc12`, the figure is 3.57; as for `Cn1cc(-c2ccc3nnc(Sc4ccc5ncccc5c4)n3n2)cn1`, 4.24.
As for `COc1cc(CCc2cc(NC(=O)c3ccc(N4CC(C)NC(C)C4)cc3)n[nH]2)cc(OC)c1` (stereo not given), the figure is 3.9; as for `Cc1cc(Nc2cc(N3CCN(C)CC3)nc(/C=C/c3ccccc3)n2)n[nH]1`, 3.02.
Then `N#CC(=C(/N)Sc1ccccc1N)/C(C#N)=C(\N)Sc1ccccc1N`, with 4.57; and `Nc1ccc(-c2ccc3ncc4ccc(=O)n(-c5cccc(C(F)(F)F)c5)c4c3c2)cn1` [Torin 2], with 3.21.
In the case of `CCN1CCN(Cc2ccc(-c3cc4c(N[C@H](C)c5ccccc5)ncnc4[nH]3)cc2)CC1`, the neurite formation score came to 2.57.
The molecule `Cc1nc(NC(=O)N2CCC[C@H]2C(N)=O)sc1-c1ccnc(C(C)(C)C(F)(F)F)c1` yielded a neurite formation score of 5.24.
As for `FC(F)(F)c1ccc(CNc2ccc(Cc3c[nH]c4ncc(Cl)cc34)cn2)cn1` [Pexidartinib (PLX3397)], the figure is 4.54.
The molecule `Fc1cc(-c2cccc3ncc(-c4cnn(C5CCNCC5)c4)nc23)cc(F)c1CN1CCOCC1` registered a neurite formation score of 4.47.
As for `CN(C)CCSSCCNC(=O)C1CCN(C(=O)CSc2ccc(Cl)cc2)CC1`, the figure is 3.63.
Then `Cc1[nH]c(/C=C2\C(=O)Nc3ccc(S(=O)(=O)Cc4c(Cl)cccc4Cl)cc32)c(C)c1C(=O)N1CCC[C@@H]1CN1CCCC1`, with 3.91; and `Cc1nc(Nc2n[nH]c3c2CN(C(=O)N[C@H](CN(C)C)c2ccccc2)C3(C)C)c2sccc2n1`, with 4.02.
Regarding `O=C(O)[C@]1(Cc2cccc(Nc3nccs3)n2)CC[C@@H](Oc2cccc(Cl)c2F)CC1`, the neurite formation score amounted to 3.69.
As for `CNc1nc(-c2ccc3c(N)n[nH]c3c2)cc(N2C[C@@H](C(=O)NC3CCCCC3)CC[C@H]2C)n1`, the figure is 4.88; as for `COc1ccc(-c2ccc3ncc4c(c3c2)n(-c2ccc(N3CCNCC3)c(C(F)(F)F)c2)c(=O)n4C)cn1`, 4.29.
Then `O=c1cc(N2CCOCC2)oc2c(-c3cccc4c3sc3ccccc34)cccc12`, with 2.9; and `CN(C)Cc1cccc(N=C(c2ccccc2)c2c(O)[nH]c3cc(C(=O)N(C)C)ccc23)c1`, with 4.9.
`C=CC(=O)Nc1cc(Nc2nccc(-c3cn(C)c4ccccc34)n2)c(OC)cc1N(C)CCN(C)C` came in with a neurite formation score of 5.14.
Then `COc1cc(F)c(F)c(Nc2ccc(I)cc2F)c1NS(=O)(=O)C1(C[C@H](O)CO)CC1` [Refametinib], with 4.14; and `CO[C@H]1C[C@@H]2CC[C@@H](C)[C@@](O)(O2)C(=O)C(=O)N2CCCC[C@H]2C(=O)O[C@H]([C@H](C)C[C@@H]2CC[C@@H](OC(=O)C(C)(CO)CO)[C@H](OC)C2)CC(=O)[C@H](C)/C=C(\C)[C@@H](O)[C@@H](OC)C(=O)[C@H](C)C[C@H](C)/C=C/C=C/C=C/1C` [Temsirolimus], with 4.24.
As for `Cc1ccc(-c2nn(C(C)(C)C)c3ncnc(N)c23)cc1`, the figure is 2.9; as for `CN([C@@H](Cc1ccc(OS(=O)(=O)c2cccc3cnccc23)cc1)C(=O)N1CCN(c2ccccc2)CC1)S(=O)(=O)c1cccc2cnccc12`, 2.9; as for `CC(C)(C)c1nc(-c2cccc(NS(=O)(=O)c3c(F)cccc3F)c2F)c(-c2ccnc(N)n2)s1`, 5.02 and 5.29.
Consider `COc1cccc(-c2cc(=O)c3ccccc3o2)c1N`, for which the neurite formation score came to 3.57.
Then `c1nc2c(NC3CCCCC3)nc(Nc3ccc(N4CCOCC4)cc3)nc2[nH]1` [Reversine], with 5.02.
Then `CNC(=O)c1ccccc1Nc1nc(Nc2ccc(N3CCOCC3)cc2OC)ncc1Cl`, with 4.29.
In turn, `CNC(=O)c1cc(Oc2ccc(NC(=O)Nc3ccc(Cl)c(C(F)(F)F)c3)cc2)ccn1` [Sorafenib] registered a neurite formation score of 4.24.
Then `Cn1cnc2c(F)c(Nc3ccc(Br)cc3F)c(C(=O)NOCCO)cc21`, with 3.24; and `CN(C)Cc1cccc(N=C(c2ccccc2)c2c(O)[nH]c3cc(C(N)=O)ccc23)c1`, with 4.24; and `CCS(=O)(=O)N1CC(CC#N)(n2cc(-c3ncnc4[nH]ccc34)cn2)C1`, with 4.02.
